Test systems include HCT-15 colon; HT29 colon; SNB-75 CNS; SNB-19 CNS; U251 CNS; PC-3 prostate; SK-MEL-5 melanoma; UACC-62 melanoma; LOX IMVI melanoma; SK-MEL-28 melanoma; SK-MEL-2 melanoma; EKVX NSCLC; SN12C renal; UO-31 renal; TK-10 renal; ACHN renal; CAKI-1 renal; CCRF-CEM leukemia; MOLT-4 leukemia.
Holding throughout (experiment): NCI-60 one-dose screen, 48 h (100 = growth as untreated, 0 = no growth, -100 = all killed)
Common to all, as to details: 10 µM unless noted

The structures appear in SMILES notation. Compounds without any hit were thinned out: in the full panel of roughly 83,000, 20% have a hit.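 96-well plates, one dose, 48 hours. Percent growth reported; active if below 10.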 A number with no mark means an inactive call. Activity calls are given as the source filed them.

For the compound `C#Cc1cccc(NC(=O)Nc2cccc(NC(=O)CCl)c2)c1`, the growth in the assay with HCT-15 colon is -56.5% [8.25 µM] (active); in the assay on HT29 colon, 18% [8.25 µM]; in the assay with SNB-75 CNS, 30% [8.25 µM]; in the assay with SNB-19 CNS it was -11% [8.25 µM] (active); in the assay on U251 CNS, -88% [8.25 µM] (active); in the assay on PC-3 prostate, -26.3% [8.25 µM] (active). Moreover, the growth in the assay with SK-MEL-5 melanoma was -96% [8.25 µM] (active); with UACC-62 melanoma it was -61.6% [8.25 µM] (active); in the assay with LOX IMVI melanoma it was -93.8% [8.25 µM] (active); with SK-MEL-28 melanoma it was 48.5% [8.25 µM]; with SK-MEL-2 melanoma it was 6.45% [8.25 µM] (active); in the assay on EKVX NSCLC, 102% [8.25 µM]. Also, the growth in the assay on SN12C renal is -67.7% [8.25 µM] (active); with UO-31 renal, -64.7% [8.25 µM] (active); with TK-10 renal, -59.8% [8.25 µM] (active); in the assay on ACHN renal it was -72.7% [8.25 µM] (active); with CAKI-1 renal, 15.8% [8.25 µM]; in the assay with CCRF-CEM leukemia, 14.9% [8.25 µM].

As for `COc1cc(/C(C)=C(\c2ccc(Cl)cc2)c2ccc(OCCN(C)C)cc2)ccc1F`, the growth in the assay on HCT-15 colon is 18.1%; with HT29 colon, 5.91% (active); in the assay on SNB-75 CNS, 65.4%; in the assay on SNB-19 CNS it was 87.7%; with U251 CNS, 44.3%; with PC-3 prostate, 58.1%. In addition, the growth with SK-MEL-5 melanoma is 44.2%; in the assay with UACC-62 melanoma, 50.3%; in the assay on LOX IMVI melanoma, 38.3%; in the assay with SK-MEL-28 melanoma it was 64.5%; in the assay with SK-MEL-2 melanoma, 104%; in the assay with EKVX NSCLC, 81.2%. Further, the growth in the assay with SN12C renal is 73.8%; with UO-31 renal, 47.5%; with TK-10 renal it was 72.1%; in the assay with ACHN renal, 87.4%; in the assay with CAKI-1 renal, 62.7%; in the assay with CCRF-CEM leukemia it was 49.5%. For the same compound, the growth with MOLT-4 leukemia is 42.4%.

As to `Cc1nn(-c2ccccc2)c(Cl)c1/C=C/C(=O)c1ccc(F)cc1`, the growth in the assay on HCT-15 colon is 73.9%; in the assay with HT29 colon, 91.1%; in the assay with SNB-75 CNS, 97.9%; with SNB-19 CNS, 87%; with U251 CNS, 75.9%; with PC-3 prostate, 78.7%. Besides, the growth is 91.7% in the assay with SK-MEL-5 melanoma; 65.2% in the assay with UACC-62 melanoma; 76.5% in the assay with LOX IMVI melanoma; 105% with SK-MEL-28 melanoma; 92.8% in the assay with SK-MEL-2 melanoma; 93.1% in the assay on EKVX NSCLC. The growth with SN12C renal was 88.9%; in the assay with UO-31 renal, 79.1%; with TK-10 renal it was 101%; in the assay with ACHN renal, 97.5%; in the assay with CAKI-1 renal it was 95.9%; with CCRF-CEM leukemia it was 4.52% (active). Further, the growth with MOLT-4 leukemia is 20.7%.

With `Cc1ccc(NC(=O)Cc2ccc(/C=C/C(=O)c3ncc[nH]3)cc2)cc1`, the growth in the assay on HCT-15 colon is 11%; in the assay with HT29 colon it was 9.43% (active); in the assay on SNB-75 CNS, 22.2%; in the assay with SNB-19 CNS it was 16.6%; in the assay on U251 CNS it was 7.18% (active); in the assay on PC-3 prostate, 53.3%. For the same compound, the growth in the assay with SK-MEL-5 melanoma is 73.9%; with UACC-62 melanoma, 66.2%; with LOX IMVI melanoma it was 10.9%; in the assay on SK-MEL-28 melanoma, 86.9%; with SK-MEL-2 melanoma it was 109%; in the assay with EKVX NSCLC, 82.4%. Moreover, the growth was 13.5% with SN12C renal; 39.5% in the assay on UO-31 renal; 78.4% with TK-10 renal; 73.1% in the assay on ACHN renal; 61.1% with CAKI-1 renal; 4.85% (active) in the assay with CCRF-CEM leukemia. For the same compound, the growth in the assay on MOLT-4 leukemia is 23.5%.

Regarding `Cc1c2cc[nH]c(=O)c2c(C)c2c1[nH]c1cc(OCCN3CCN(C)CC3)ccc12`, the growth was 10.1% with HCT-15 colon; -7.17% (active) in the assay on HT29 colon; 7.53% (active) in the assay on SNB-75 CNS; 12.9% in the assay with SNB-19 CNS; 17% with U251 CNS; 7.38% (active) in the assay on PC-3 prostate. Also, the growth in the assay on SK-MEL-5 melanoma is 11.9%; with UACC-62 melanoma, 5.81% (active); with LOX IMVI melanoma, -62.3% (active); with SK-MEL-28 melanoma, 5.74% (active); in the assay on SK-MEL-2 melanoma it was -13.1% (active); with EKVX NSCLC it was -2.81% (active). Also, the growth in the assay with SN12C renal was 21%; in the assay on UO-31 renal it was 2.27% (active); in the assay with TK-10 renal, 27.5%; with ACHN renal, -17.5% (active); in the assay with CAKI-1 renal it was 43.7%; with CCRF-CEM leukemia, 13.9%.

For the compound `C#CCNC(=O)[C@]1(C)CC[C@]2(C)CC[C@@H]3C(=CC[C@H]4[C@@]3(C)CC[C@H]3C(C)(C)C(=O)CC[C@]43C)[C@@H]2C1`, the growth with HCT-15 colon was 98%; with HT29 colon, 93.1%; in the assay with SNB-75 CNS, 102%; with SNB-19 CNS, 102%; with U251 CNS, 99.1%; with PC-3 prostate it was 64.6%. In addition, the growth in the assay with SK-MEL-5 melanoma is 93.3%; in the assay on UACC-62 melanoma, 83.2%; in the assay with LOX IMVI melanoma, 96.2%; with SK-MEL-28 melanoma, 102%; in the assay with SK-MEL-2 melanoma, 96.2%; in the assay with EKVX NSCLC, 100%. Besides, the growth in the assay with SN12C renal is 97.9%; with UO-31 renal, 80.5%; with TK-10 renal it was 86.4%; with ACHN renal it was 98%; in the assay on CAKI-1 renal, 83.1%; in the assay on CCRF-CEM leukemia, 69.4%. The growth in the assay with MOLT-4 leukemia is 93.1%.

For the compound `COc1cc(C2=C(c3cn(C)c4ccccc34)COC2=O)cc(OC)c1OC`, the growth in the assay with HCT-15 colon is 5.39% (active); in the assay with HT29 colon, 7.04% (active); in the assay with SNB-75 CNS, -31.3% (active); in the assay with SNB-19 CNS, 15.5%; in the assay with U251 CNS it was 13.8%; in the assay with PC-3 prostate it was 13.3%. Besides, the growth with SK-MEL-5 melanoma is 0.365% (active); in the assay on UACC-62 melanoma, 12.6%; with LOX IMVI melanoma it was 2.86% (active); in the assay with SK-MEL-28 melanoma, 21.3%; in the assay on SK-MEL-2 melanoma it was 27.7%; with EKVX NSCLC it was 28.2%. Besides, the growth with SN12C renal was 25%; in the assay on UO-31 renal it was 10.4%; with TK-10 renal it was 44.2%; in the assay with ACHN renal, 28%; in the assay on CAKI-1 renal, 7.16% (active); in the assay on CCRF-CEM leukemia it was 8.87% (active). Besides, the growth with MOLT-4 leukemia is 12.2%.

For `CCOC(=O)[C@@H]1CCCN(S(=O)(=O)c2ccc(S(=O)(=O)N(CC)CC)c(F)c2)C1`, the growth with HCT-15 colon was 84.4%; with HT29 colon, 83%; in the assay on SNB-75 CNS, 90.9%; with SNB-19 CNS, 69.2%; in the assay on U251 CNS, 82.2%; in the assay with PC-3 prostate it was 84%. The growth in the assay with SK-MEL-5 melanoma was 18.8%; in the assay with UACC-62 melanoma, 59.4%; with LOX IMVI melanoma, 62.2%; in the assay on SK-MEL-28 melanoma, 93.4%; in the assay on SK-MEL-2 melanoma, 62.6%; with EKVX NSCLC, 46.9%. Further, the growth is 85.4% with SN12C renal; 69% with UO-31 renal; 81.4% in the assay with TK-10 renal; 75% in the assay on ACHN renal; 64.1% in the assay on CAKI-1 renal; 85.1% with CCRF-CEM leukemia. In the assay on MOLT-4 leukemia, the growth was 79.4%.

The values above are taken from PubChem BioAssay (NCI).
